Experimental findings from PubChem BioAssay are described below.

A short description of assay [1]: inhibitors of TNFa-induced NFkB p65 translocation, primary screen, imaging, HUVEC, MLSMR starter and 10KST1 sets (AID 438;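 active means inhibition above 20% together with a positive visual image hit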;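 further: compound added about 3h40 before a 20 min TNFalpha stimulation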;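 on inhibition: signal is the nuclear over cytoplasmic p65 intensity ratio per well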). As to conditions: HUVEC TNFa-induced p65 nuclear translocation; cell count: measured here: nuclei count (cytotoxicity indicator), at 2.08 µM; inhibition: at 2 µM, stronger effect = higher value, 0% TNFa-plus-vehicle, 100% no-TNFa wells.
A short description of assay [2]: inhibitors of mutant huntingtin aggregation, primary screen, imaging, exon1htt(103Q)mCFP cells, high-content imaging (AID 483;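 active means visual image review flags a hit and inhibition of aggregation exceeds 20%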;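 further: compound exposure lasted 3 days before fixation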;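 on nuclei count: percent of the per-plate median nuclei count of sample wells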). The conditions noted are these: exon1htt(103Q)mCFP cell line, aggregate imaging, at 2 µM; inhibition of aggregation: stronger effect = higher value; nuclei count: measured here: cell count, toxicity.
Assay [3] in a line: inhibitors of E-selectin induction by TNFa, primary screen, imaging, HUVEC, immunofluorescence, MLSMR starter and 10KST1 sets (AID 487;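 active means visually confirmed hit in the image check and inhibition above 20%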;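 on inhibition: signal is fraction of cell area covered by stained E-selectin grains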;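 on nuclei count: 100% = median nuclei count of all wells on the same plate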). As to conditions: HUVEC TNFalpha-induced E-selectin immunofluorescence imaging, at 2 µM; inhibition: stronger effect = higher value; nuclei count: measured here: cell number, toxicity.
For assay [4], the target named is Voltage-gated potassium channel subunit beta-2 (Rattus norvegicus) (UniProt P62483). As to the kind of experiment: KvBeta enzyme negative modulators, primary screen, biochemical, NADPH fluorescence (AID 622;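 active means fluorescence slope higher than the sample average by over 3 SD, cut at about -0.22 in these data, passing the limit was not always enough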;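 further: slope of raw intensity against log time taken from 70 to 1610 s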). As to conditions: recombinant KvBeta, 4-cyanobenzaldehyde reduction, at 10 µM, stronger effect = higher value.
For assay [5] the target is unchanged. As to the kind of experiment: KvBeta positive modulators, primary screen, biochemical, NADPH fluorescence (AID 623).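 Further: fluorescence intensity change per second fitted from 20 to 320 s.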 The conditions noted are these: Recombinant KvBeta, NADPH fluorescence decrease slope, 10 min; at 10 µM; stronger effect = lower value.
In assay [6] the target is Alpha-2C adrenergic receptor (Homo sapiens) (UniProt P18825). As to the kind of experiment: modulators of alpha2C/GIRK thallium flux, primary screen, cell-based, HEK293 alpha2C/GIRK1/2 (AID 624;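 active means fluorescence slope after compound addition differing from the mean of all screened samples at 99.7% confidence, in either direction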;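 further: slope of fluorescence ratio to pre-addition baseline per second over 15 to 24 s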). The conditions noted are these: thallium flux BTC fluorescence, at 10 µM, actives lie on both sides.
The nature of assay [7]: inhibitors of Sendai virus-induced IRF3 signaling, primary screen, TLR/RLR signaling modifier project, cell-based, Sendai virus stimulus, luciferase, 10K MLSCN set (AID 602276;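 active means inhibition at or above 50% at 10 µM; inactive means inhibition below 50%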;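 further: firefly luciferase from ISG56 promoter only with Renilla not read in this screen; 0% = Sendai virus plus DMSO and 100% = medium plus DMSO without virus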). The conditions noted are these: HEK293 RL24 IRF3 luciferase reporter, at 10 µM, stronger effect = higher value. A general note: A reporter such as luciferase makes a cellular process visible.
The nature of assay [8]: inhibitors of poly I:C-induced TLR3 signaling, primary screen, cell-based, poly I:C stimulus, luciferase, 10K MLSCN set (AID 602277;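 active means inhibition of the reporter signal at or above 50%; inactive means inhibition below 50%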). As to conditions: HEK293-TLR3 RL24 IRF3 luciferase reporter, at 10 µM, stronger effect = higher value.

Each structure is given as a SMILES string. Calls of active or inactive are those of the source.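 How the source made its calls, unless noted: active means NADPH fluorescence slope more negative than the mean of all samples by about 3 SD, 99.7% confidence; inactive means the rest.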

Chain of Voltage-gated potassium channel subunit beta-2 (Rattus norvegicus) (P62483 whole entry, looked up): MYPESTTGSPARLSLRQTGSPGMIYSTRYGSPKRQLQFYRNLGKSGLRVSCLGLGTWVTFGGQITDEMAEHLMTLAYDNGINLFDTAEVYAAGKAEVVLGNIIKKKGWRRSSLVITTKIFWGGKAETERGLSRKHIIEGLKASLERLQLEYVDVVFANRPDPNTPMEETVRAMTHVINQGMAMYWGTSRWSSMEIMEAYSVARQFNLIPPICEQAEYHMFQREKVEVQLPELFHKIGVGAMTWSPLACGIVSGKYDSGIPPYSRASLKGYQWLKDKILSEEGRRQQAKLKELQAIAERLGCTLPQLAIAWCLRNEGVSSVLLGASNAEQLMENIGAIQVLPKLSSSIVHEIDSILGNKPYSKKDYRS
Chain of Alpha-2C adrenergic receptor (Homo sapiens) (P18825 whole entry, looked up): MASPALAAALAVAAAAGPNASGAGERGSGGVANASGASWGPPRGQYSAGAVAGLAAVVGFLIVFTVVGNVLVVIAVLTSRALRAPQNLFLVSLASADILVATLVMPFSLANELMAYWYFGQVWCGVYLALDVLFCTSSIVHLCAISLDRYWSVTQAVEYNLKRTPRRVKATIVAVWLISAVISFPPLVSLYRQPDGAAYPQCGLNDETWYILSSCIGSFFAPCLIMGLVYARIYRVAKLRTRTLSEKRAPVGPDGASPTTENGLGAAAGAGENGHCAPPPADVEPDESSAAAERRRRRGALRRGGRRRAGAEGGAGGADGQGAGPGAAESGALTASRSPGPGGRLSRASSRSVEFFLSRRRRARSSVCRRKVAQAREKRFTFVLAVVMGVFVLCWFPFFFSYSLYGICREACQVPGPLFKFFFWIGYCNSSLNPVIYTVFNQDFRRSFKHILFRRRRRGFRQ

In the case of `COCC(=O)Nc1c(C(=O)Nc2ccccc2OC)oc2ccccc12`, the cell count in assay [1] was 602. The inhibition (commonly the drop in the measured response relative to a control, in per cent) in assay [1] is -5.9% (inactive); in assay [3] it was 2.5% (inactive); in assay [7], -4.76% (inactive); in assay [8], 11.5% (inactive). Moreover, the inhibition of aggregation in assay [2] is 11.9% (inactive). Further, the nuclei count in assay [2] came out at 99.1%; in assay [3] it was 60.9%. For the same compound, in assay [4], the fluorescence slope is -0.318 (inactive). Also, in assay [5], the NADPH fluorescence slope is 1.2e-05 (inactive). Also, the slope in assay [6] was 0.00625 (inactive).
Take `COc1ccc(Cn2nnnc2C(c2ccccn2)N2CCN(c3cc(Cl)ccc3C)CC2)cc1` (centres undefined): in assay [1], the cell count turned out to be 669. Besides, the inhibition in assay [1] was -8% (inactive); in assay [3], -18.4% (inactive); in assay [7], 21.3% (inactive); in assay [8], 37.4% (inactive). In addition, the inhibition of aggregation in assay [2] was 2.5% (inactive). The values for the nuclei count in assay [2] and in assay [3] were 112% and 104%, respectively. Moreover, in assay [4], the fluorescence slope was -0.217 (inactive). Further, the NADPH fluorescence slope in assay [5] was -1.3e-05 (inactive). Also, the slope in assay [6] is 0.00703 (inactive).
For the compound `Cc1ccc(N2CCN(c3ccc(C)cc3)C(CC(=O)O)C2=O)cc1` (centres undefined), the cell count in assay [1] amounted to 549. Besides, the inhibition is -4.7% (inactive) in assay [1], 12.6% (inactive) in assay [3], 5.38% (inactive) in assay [7] and 4.47% (inactive) in assay [8]. Moreover, the inhibition of aggregation in assay [2] is 3.3% (inactive). Also, the nuclei count in assay [2] came to 92.3%; in assay [3], 108%. For the same compound, in assay [4], the fluorescence slope is -0.499 (inactive). In assay [5], the NADPH fluorescence slope is 1.5e-05 (inactive). Further, in assay [6], the slope is 0.00583 (inactive).
As for `O=C(OCc1cc2ccccc2[nH]c1=O)c1ccco1`, the cell count in assay [1] came to 234. Also, the inhibition in assay [1] was 5.6% (inactive); in assay [3], 40.8% (inactive); in assay [7] it was 4.98% (inactive); in assay [8] it was 31.1% (inactive). In addition, in assay [2], the inhibition of aggregation was 1.7% (inactive). Besides, the nuclei count stood at 87.3% in assay [2] and 96.9% in assay [3]. In addition, the fluorescence slope in assay [4] is -0.476 (inactive). In assay [5], the NADPH fluorescence slope is -6e-05 (inactive). Besides, the slope in assay [6] was 0.0037 (inactive).
On to `CC1(C)NC(=O)N(CN2C(=O)NC(C)(C)C2=O)C1=O`, for which, in assay [1], the cell count was determined as 579. Moreover, the inhibition in assay [1] is -7.9% (inactive); in assay [3] it was 28.8% (inactive); in assay [7], 7.1% (inactive); in assay [8], 9.34% (inactive). The inhibition of aggregation in assay [2] was -22.5% (inactive). Besides, the nuclei count in assay [2] is 114%; in assay [3], 110%. Also, the fluorescence slope in assay [4] was -0.415 (inactive). Further, in assay [5], the NADPH fluorescence slope was -3.4e-05 (inactive). Moreover, in assay [6], the slope was 0.00531 (inactive).
Regarding `O=C(Oc1cc2oc(=O)c3c(c2cc1Cl)CCCC3)c1ccco1`, the cell count in assay [1] amounted to 532. In addition, the inhibition in assay [1] was -14.1% (inactive); in assay [3], -50.1% (inactive); in assay [7] it was 4.58% (inactive); in assay [8], 7.41% (inactive). Moreover, the inhibition of aggregation in assay [2] was -4.9% (inactive). The results for the nuclei count in assay [2] and in assay [3] were 101% and 148%, respectively. Also, the fluorescence slope in assay [4] was -0.14 (inactive). Besides, the NADPH fluorescence slope in assay [5] is -2.3e-05 (inactive). Besides, in assay [6], the slope is 0.00588 (inactive).
Consider `CCN1C(=O)c2cccc3c(NC(=O)c4ccc(S(=O)(=O)N(C)C)cc4)ccc1c23`, for which the cell count in assay [1] stood at 323. The inhibition in assay [1] is -7.9% (inactive); in assay [3], -23.9% (inactive); in assay [7] it was 23.8% (inactive); in assay [8] it was 30.8% (inactive). Moreover, the inhibition of aggregation in assay [2] was -2.1% (inactive). Besides, the nuclei count in assay [2] came to 109%; in assay [3], 111%. Besides, the fluorescence slope in assay [4] was -0.319 (inactive). The NADPH fluorescence slope in assay [5] is -4.5e-05 (inactive). Moreover, the slope in assay [6] was 0.0056 (inactive).
As to `Cc1ccc2cc3cc(C(=O)NCCN4CCOCC4)oc3nc2c1`, the cell count in assay [1] was found to be 760. In addition, the inhibition in assay [1] is -5% (inactive); in assay [3], -36.3% (inactive); in assay [7] it was 7.18% (inactive); in assay [8], 8.18% (inactive). Further, the inhibition of aggregation in assay [2] was 3.7% (inactive). The nuclei count in assay [2] came to 105%; in assay [3], 111%. For the same compound, in assay [4], the fluorescence slope is -0.0588 (inactive). Further, in assay [5], the NADPH fluorescence slope was -2.5e-05 (inactive). Also, the slope in assay [6] is 0.00283 (inactive).
As to `CCn1cc(C(=O)N2CCOCC2)c(=O)c2cc(S(=O)(=O)N(C)C3CCCCC3)ccc21`, the cell count in assay [1] was found to be 518. Besides, the inhibition in assay [1] is 7.1% (inactive); in assay [3], -29.5% (inactive); in assay [7], 12.2% (inactive); in assay [8] it was 28.4% (inactive). Moreover, in assay [2], the inhibition of aggregation is 3.9% (inactive). The nuclei count in assay [2] is 84.2%; in assay [3], 87.7%. In addition, in assay [4], the fluorescence slope is -0.581 (inactive). Besides, in assay [5], the NADPH fluorescence slope was -7.6e-06 (inactive). Besides, the slope in assay [6] was 0.00672 (inactive).
In the case of `CCN(c1ccc2c(c1)OCO2)S(=O)(=O)c1cc(Br)cc2c1N(C(=O)C1CC1)CC2`, in assay [1], the cell count was determined as 341. For the same compound, the inhibition was -14.4% (inactive) in assay [1], -9% (inactive) in assay [3], 11.9% (inactive) in assay [7] and 21.6% (inactive) in assay [8]. Further, in assay [2], the inhibition of aggregation is 1.3% (inactive). For the same compound, the nuclei count came to 99.8% in assay [2] and 147% in assay [3]. In addition, the fluorescence slope in assay [4] was -0.525 (inactive). Also, the NADPH fluorescence slope in assay [5] was -0.000116 (inactive). The slope in assay [6] is 0.00411 (inactive).
Consider `CC(=O)c1cccc(S(=O)(=O)N2CCC(n3nnc4cc(F)ccc43)CC2)c1`, for which the cell count in assay [1] amounted to 598. Moreover, the inhibition in assay [1] is 2.7% (inactive); in assay [3] it was -14.7% (inactive); in assay [7] it was -0.237% (inactive); in assay [8], 31.4% (inactive). In assay [2], the inhibition of aggregation is 3.8% (inactive). For the same compound, the figures for the nuclei count in assay [2] and in assay [3] were 90.5% and 93.6%, respectively. The fluorescence slope in assay [4] was -0.4 (inactive). In addition, the NADPH fluorescence slope in assay [5] is 2.2e-05 (inactive). For the same compound, in assay [6], the slope was 0.00694 (inactive).
Consider `COc1ccccc1CN1CCCC(C(=O)N(C)Cc2ccccc2)C1` (centres undefined), for which the cell count in assay [1] is 739. The inhibition was -3.4% (inactive) in assay [1], -218% (inactive) in assay [3], 7.15% (inactive) in assay [7] and 33.5% (inactive) in assay [8]. The inhibition of aggregation in assay [2] is 23.6% (inactive). In addition, the figures for the nuclei count in assay [2] and in assay [3] were 99.1% and 126%, respectively. Also, the fluorescence slope in assay [4] was -0.37 (inactive). Further, the NADPH fluorescence slope in assay [5] was -9.6e-06 (inactive). Also, the slope in assay [6] is 0.00506 (inactive).
Regarding `CCCCSCCCNC(=O)CS(=O)Cc1nc(-c2cccc(C)c2)oc1C` (centres undefined), the cell count in assay [1] was determined as 527. The inhibition was -9.6% (inactive) in assay [1], -27.5% (inactive) in assay [3], 10.8% (inactive) in assay [7] and 10.7% (inactive) in assay [8]. In addition, the inhibition of aggregation in assay [2] was -1.1% (inactive). Also, the figures for the nuclei count in assay [2] and in assay [3] were 107% and 113%, respectively. Moreover, the fluorescence slope in assay [4] is -0.308 (inactive). For the same compound, the NADPH fluorescence slope in assay [5] was 1.3e-05 (inactive). Further, the slope in assay [6] is -0.000762 (active).
On to `CCN(CC)C(=O)Cn1c(=O)n(Cc2ccccc2Cl)c2c1c(=O)n(C)c(=O)n2C`, for which the cell count in assay [1] is 678. Moreover, the inhibition is -6.4% (inactive) in assay [1], 49% (inactive) in assay [3], 2.5% (inactive) in assay [7] and 10.3% (inactive) in assay [8]. For the same compound, the inhibition of aggregation in assay [2] was 21.9% (inactive). The nuclei count in assay [2] stood at 94.3%; in assay [3], 85.7%. Besides, the fluorescence slope in assay [4] is -0.45 (inactive). The NADPH fluorescence slope in assay [5] is 3.6e-05 (inactive). The slope in assay [6] is 0.00765 (inactive).
